Pf Dd2 growth: P. falciparum Dd2 growth inhibitors, primary screen, SYBR Green fluorescence, single dose replicates | 94,000 tested, 2.3% active | 72 h; active compounds read low | activity change, % at 10 µM; in the data active = activity change below about -80%; inconclusive = no clear call, values can overlap the other calls
C diff growth: C. difficile growth inhibitors, primary screen, HTS; Clostridium difficile clinical isolate growth, OD600, 24 h; active compounds read low; growth activity, negative = inhibition, % at 16 µg/mL (by protocol); 86,000 tested, 0.25% active; AID 1259249, 2017;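 active = mean growth activity at or below -80% and every replicate also at or below -80%; inconclusive = mean at or below -80% but some replicate above -80%; inactive = mean growth activity above -80%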;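 note: 0% = DMSO wells and -100% = levofloxacin 16 µg/mL wells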
* = called active by the depositor; ? = inconclusive; · = no result shown; ! = a repeat was not active. Compounds with a hit are over-represented: about 2.4% of the library has one in this group of screens.

SMILES	Pf Dd2 growth	C diff growth
Cc1ccc(-c2ccc([C@H]3[C@@H](CO)N4C(=O)CN(C(=O)c5cccnc5)C[C@H]34)cc2)cc1	-30	-23
C[C@@H]1CN([C@H](C)CO)C(=O)c2cc(C#Cc3cccc(F)c3)cnc2O[C@@H]1CN(C)C(=O)C1CCCCC1	-88*	·
COc1ccc(-c2cn(CC[C@@H]3CC[C@H](NC(=O)Nc4ccc(F)cc4)[C@@H](CO)O3)nn2)cc1	16	-3
COc1ccc(S(=O)(=O)N(C)C[C@@H]2OCCCC[C@@H](C)Oc3ccc(NC(=O)NC4CCCCC4)cc3C(=O)N([C@@H](C)CO)C[C@@H]2C)cc1	?	9
CNC[C@@H]1Oc2c(NC(=O)NC(C)C)cccc2C(=O)N([C@@H](C)CO)C[C@H]1C	15	4
COc1ccccc1NC(=O)N(C)C[C@@H]1OCc2ccccc2-c2c(n(C)c3ccccc23)C(=O)N([C@@H](C)CO)C[C@@H]1C	-54	·
N#Cc1ccc(-c2ccc([C@H]3[C@@H](CO)N4C(=O)CN(C(=O)Cc5ccccc5)C[C@@H]34)cc2)cc1	-85*	-1
CN(C)C(=O)C[C@@H]1C[C@H]2c3cc(NC(=O)CC4CC4)ccc3O[C@H]2[C@H](CO)O1	15	·
C[C@H]1CN([C@@H](C)CO)S(=O)(=O)c2ccc(-c3ccccc3F)cc2O[C@H]1CN(C)Cc1cncnc1	1	-8
COc1ccc(NC(=O)Nc2ccc3c(c2)C(=O)N([C@@H](C)CO)C[C@@H](C)[C@@H](CN(C)C(=O)Nc2ccc(C(F)(F)F)cc2)OCCCC[C@@H](C)O3)cc1	-56	-7
C[C@H](CO)N1C[C@H](C)[C@@H](CN(C)S(=O)(=O)c2ccc(Cl)cc2)OCc2ccccc2-c2c(n(C)c3ccccc23)C1=O	-85*	·
COc1ccc(S(=O)(=O)N(C)C[C@H]2OCCCC[C@H](C)Oc3ccc(NS(=O)(=O)c4cccs4)cc3C(=O)N([C@@H](C)CO)C[C@H]2C)cc1	-83*	-4
C[C@H]1CN([C@@H](C)CO)C(=O)c2cc(NC(=O)CCCCCC(=O)Nc3ccccc3N)ccc2O[C@H]1CN(C)Cc1ccc(C(F)(F)F)cc1	-25	0
CCCN(C)C[C@@H]1Oc2cc(C#CC3CCCCC3)ccc2S(=O)(=O)N([C@H](C)CO)C[C@H]1C	-20	32
CC(C)NC(=O)Nc1cccc2c1O[C@@H](CN(C)Cc1ccc(C(=O)Nc3ccccc3N)cc1)[C@@H](C)CN([C@H](C)CO)C2=O	-45	1
O=C(c1ccncc1)N1CC2(C1)[C@H](c1ccccc1)[C@@H](CO)N2CC1CCCC1	-15	1
CCCc1cn(CC[C@@H]2CC[C@H](NS(=O)(=O)c3ccc(-c4ccccc4)cc3)[C@@H](CO)O2)nn1	-76	-14
C[C@@H]1CN([C@@H](C)CO)C(=O)c2cc(C#Cc3ccccn3)cnc2O[C@H]1CN(C)C(=O)c1ccccn1	22	3
COc1cccc(S(=O)(=O)N(C)C[C@H]2OCc3ccccc3-c3c(n(C)c4ccccc34)C(=O)N([C@@H](C)CO)C[C@@H]2C)c1	-83*	2
N#C[C@H]1[C@@H](c2ccccc2-c2ccc(F)cc2)[C@@H](CO)N1C(=O)NC1CCCCC1	61	7
O=C(c1ccc2c(c1)OCO2)N1CC[C@H]2[C@H](CO)Nc3ccc(-c4ccc(F)cc4)cc3[C@H]21	-11	0
CC(C)NC(=O)N1[C@H](CO)[C@@H](c2ccccc2)C12CN(Cc1ccc(Cl)cc1)C2	-88*	5
C[C@H](CO)N1C[C@H](C)[C@@H](CN(C)S(=O)(=O)c2ccc(Cl)cc2)OCCCC[C@H](C)Oc2ccc(NC(=O)Nc3ccc4c(c3)OCO4)cc2C1=O	-64	4
C[C@@H]1CCCCO[C@H](CN(C)Cc2ccccc2)[C@@H](C)CN([C@@H](C)CO)C(=O)c2cc(NC(=O)CCCCCC(=O)Nc3ccccc3N)ccc2O1	-80	1
COc1ccc2c3c(n(C)c2c1)[C@@H](CO)N(C(=O)c1ccc(F)cc1)CC31CN(C(=O)Nc2ccc(F)cc2)C1	-89*	3
CC(C)CC#Cc1ccc([C@H]2[C@H](CO)N3CCCCN(S(=O)(=O)Cc4ccccc4)C[C@@H]23)cc1	?	-11
O=C(Nc1ccc(F)cc1)N1CC(=O)N2[C@H](C1)[C@H](c1ccc(-c3cccc(F)c3)cc1)[C@@H]2CO	-19	-4
COc1ccc(S(=O)(=O)N(C)C[C@H]2OCCCC[C@H](C)Oc3ccc(NC(=O)NC4CCCCC4)cc3C(=O)N([C@H](C)CO)C[C@H]2C)cc1	-86*	6

Screens (PubChem)
